This is an account of results in PubChem BioAssay AID624255 (Broad Institute, 2012).

Hit rate of the full screen: of about 77,000 compounds, about 4,600 (6%) were called active. Roughly 1% stayed inconclusive and do not appear here. The entries come from a sample that favours actives as a whole. Values without a mark were called inactive.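 How the source made its calls: active means mean inhibition above about 93%, with at least 55% of replicates each passing it (limit read from the data, passing the limit was not always enough); inconclusive means only one of those two conditions holds; inactive means neither condition holds.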

Broadly, the inhibition is the change of the read-out against control, counted positive when it falls.

A short description of this experiment: growth inhibition of T. cruzi in host fibroblasts – cell-based, beta-gal Tulahuen parasites, NIH3T3 host, luminescence, primary screen (AID 624255). The conditions noted are these: T. cruzi beta-gal in NIH3T3, GalScreen luminescence, 90 h; at 8.34 µM; hits give high values.
Take `CC=Cc1ccc2n(c1=O)C[C@@H]1[C@@H](CO)[C@H](C(=O)N(C)C)[C@H]2N1CCc1ccccc1` (mixture of isomers): the inhibition is 37%.

`C[C@@H]1CN([C@H](C)CO)S(=O)(=O)c2ccc(C#CCN(C)C)cc2O[C@@H]1CN(C)C(=O)CN(C)C`: the inhibition was -40.2%.

`O=C(C1CC1)N1CCCCN2[C@H](C1)[C@@H](c1ccc(-c3cccc(F)c3)cc1)[C@@H]2CO`: the inhibition is 32.6%.

With `O=C(C[C@@H]1CC[C@@H]2[C@H](COC[C@@H](O)CN2S(=O)(=O)c2ccccc2)O1)NCC1CCCCC1`, the inhibition was 34.1%.

For the compound `C[C@@H](NC(=O)C[C@@H]1C[C@H]2c3cc(NC(=O)C4CCC4)ccc3O[C@H]2[C@@H](CO)O1)c1ccccc1`, the inhibition was -32.2%.

On to `COC(=O)C[C@H]1C[C@@H]2c3cc(NC(=O)Nc4ccccc4)ccc3O[C@@H]2[C@@H](CO)O1`, for which the inhibition is 57.1%.

In the case of `Cc1ccc(S(=O)(=O)Nc2ccc3c(c2)C(=O)N([C@@H](C)CO)C[C@@H](C)[C@H](CN(C)C(=O)NC(C)C)OCCCC[C@H](C)O3)cc1`, the inhibition was 46%.

On to `CCCN1C[C@H](C)[C@@H](OC)CN(C)C(=O)c2cc(NS(=O)(=O)CC)ccc2OC[C@H]1C`, for which the inhibition is -88%.

On to `CC(=O)N1[C@H](C(=O)N(C)C)[C@@H](CO)[C@@H]2Cn3c(ccc(-c4ccccc4)c3=O)[C@@H]21`, for which the inhibition was 16.7%.

`C[C@@H]1CN([C@H](C)CO)C(=O)Cc2cc(N(C)C)ccc2O[C@H]1CN(C)S(C)(=O)=O`: the inhibition is -46%.

In the case of `O=C(CCN1CCCCC1)NCC[C@H]1CC[C@@H](NC(=O)C2CCOCC2)[C@H](CO)O1`, the inhibition is 26.2%.

With `CO[C@H]1CN(C)C(=O)c2ccc(NC(C)=O)cc2OC[C@H](C)N(C(=O)c2ccccc2)C[C@H]1C`, the inhibition is -19.6%.

`COCC#Cc1cnc2c(c1)C(=O)N([C@@H](C)CO)C[C@@H](C)[C@@H](CN(C)C(=O)c1cccnc1)O2`: the inhibition was 71.4%.

Consider `COc1ccc(-c2ccc3c(c2)[C@H]2[C@H](CCN2C(=O)c2ccc4c(c2)OCO4)[C@@H](CO)N3)cc1`, for which the inhibition is 13.9%.

`O=C(c1cccnc1)N1C[C@H]2[C@@H](c3ccccc31)[C@@H](CO)N2C(=O)Nc1ccccc1F`: the inhibition is -1.74%.

In the case of `COc1ccc(-c2ccc3c(c2)[C@@H]2[C@@H](CCN2S(=O)(=O)c2ccccc2F)[C@H](CO)N3)cc1`, the inhibition is 36.8%.

Turning to `CCCC#Cc1cnc2c(c1)C(=O)N([C@H](C)CO)C[C@@H](C)[C@@H](CN(C)C(=O)Nc1ccccc1F)O2`, the inhibition is 11.2%.

`C[C@@H]1CN([C@@H](C)CO)C(=O)CCCn2cc(nn2)CO[C@@H]1CN(C)S(=O)(=O)c1ccccc1F`: the inhibition was 112% (active).

`CNC(=O)C[C@H]1CC[C@@H]2[C@H](COc3ccc(NC(=O)Nc4cccc(F)c4)cc3C(=O)N2C)O1`: the inhibition is 14.8%.

With `C[C@@H]1CN([C@H](C)CO)C(=O)c2cc(C#CCN(C)C)cnc2O[C@H]1CN(C)C(=O)NC1CCCC1`, the inhibition was -10.7%.

Turning to `COc1ccccc1S(=O)(=O)N1CC[C@@H]2[C@H]1c1cc(-c3ccccc3)ccc1N[C@@H]2CO`, the inhibition was 71.9%.

For the compound `COc1ccccc1-c1ccc2c(c1)O[C@H](CN(C)S(=O)(=O)c1ccc(C)cc1)[C@@H](C)CN([C@H](C)CO)S2(=O)=O`, the inhibition is 124% (active).

As to `C[C@@H]1CCCCO[C@@H](CN(C)C(=O)Nc2ccc(C(F)(F)F)cc2)[C@H](C)CN([C@H](C)CO)C(=O)c2cc(NC(=O)c3ccccc3)ccc2O1`, the inhibition was 94.9%.

In the case of `COCC(=O)Nc1ccc2c(c1)[C@H]1C[C@H](CC(=O)NCc3ccc(OC)cc3)O[C@@H](CO)[C@H]1O2`, the inhibition is 4.09%.

Turning to `CN1[C@@H]2CN(C(=O)c3ccc(F)cc3)c3ccccc3[C@@H]2[C@@H]1CO`, the inhibition was -2.39%.

`O=C(C[C@H]1CC[C@@H](NC(=O)c2ccncc2)[C@@H](CO)O1)Nc1ccccc1`: the inhibition is 19.5%.

For `CCCNC(=O)N(C)C[C@H]1Oc2ncc(C#Cc3ccncc3)cc2C(=O)N([C@@H](C)CO)C[C@@H]1C`, the inhibition was 12.1%.

Consider `CC(C)C#Cc1ccc2c(c1)O[C@H](CN(C)Cc1ccccn1)[C@H](C)CN([C@H](C)CO)S2(=O)=O`, for which the inhibition was 57.8%.

Turning to `C[C@@H]1CCCCO[C@@H](CN(C)CC2CCCCC2)[C@H](C)CN([C@H](C)CO)C(=O)c2cc(NC(=O)C3CCCCC3)ccc2O1`, the inhibition is 51.3%.

For `C[C@H](CO)N1C[C@H](C)[C@H](CN(C)C(=O)C2CC2)Oc2ncc(C#Cc3ccccc3)cc2C1=O`, the inhibition is 60.3%.

Regarding `C[C@@H]1CN([C@@H](C)CO)S(=O)(=O)c2ccc(C#CC3CCCC3)cc2O[C@H]1CN(C)S(C)(=O)=O`, the inhibition is -41.8%.

As to `CC(C)CC#Cc1cnc2c(c1)C(=O)N([C@@H](C)CO)C[C@@H](C)[C@H](CN(C)C(=O)Cc1ccncc1)O2`, the inhibition is 107% (active).

Turning to `CC(C)NC(=O)Nc1ccc2c(c1)C(=O)N([C@@H](C)CO)C[C@@H](C)[C@@H](CN(C)C(=O)Nc1ccc(C(F)(F)F)cc1)OCCCC[C@H](C)O2`, the inhibition was 45.6%.

In the case of `N#C[C@H]1[C@@H](c2ccc(C3=CCCCC3)cc2)[C@@H](CO)N1C(=O)Cc1ccncc1`, the inhibition is 57.5%.

Turning to `Cc1ccccc1S(=O)(=O)Nc1ccc2c(c1)C(=O)N(C)[C@H]1CC[C@@H](CC(=O)O)O[C@H]1CO2`, the inhibition is 13.1%.

In the case of `C[C@H](CO)N1C[C@H](C)[C@H](CN(C)C)Oc2cc(C#CC3CC3)ccc2S1(=O)=O`, the inhibition was -175%.

With `CO[C@@H]1CN(C)C(=O)c2ccc(NC(=O)c3ccc(F)cc3)cc2OC[C@H](C)NC[C@@H]1C`, the inhibition is -9.72%.

On to `C[C@H]1CCCCO[C@H](CN(C)S(=O)(=O)c2ccc(Cl)cc2)[C@@H](C)CN([C@@H](C)CO)C(=O)c2cc(NC(=O)Nc3ccc4c(c3)OCO4)ccc2O1`, for which the inhibition was 105% (active).

With `COc1ccccc1NC(=O)N[C@H]1CC[C@@H](CCn2cc(C3(O)CCCC3)nn2)O[C@@H]1CO`, the inhibition was 0.23%.

Regarding `COc1cccc(NC(=O)N(C)C[C@H]2OCc3ccccc3-c3ccccc3C(=O)N([C@H](C)CO)C[C@@H]2C)c1`, the inhibition was -8.4%.

`Cc1ccc(S(=O)(=O)N(C)C[C@H]2OCc3ccccc3-c3ccccc3C(=O)N([C@@H](C)CO)C[C@@H]2C)cc1`: the inhibition was 81.8%.

On to `Cn1cnc(S(=O)(=O)N2CCCCN3[C@H](CO)[C@@H](c4ccc(-c5ccc(F)cc5)cc4)[C@@H]3C2)c1`, for which the inhibition was 11.8%.

In the case of `C[C@@H]1CN([C@H](C)CO)C(=O)c2cc(NC(=O)Nc3ccc(F)cc3)ccc2O[C@@H](C)CCCCO[C@@H]1CN(C)CC1CCCCC1`, the inhibition was 115% (active).

For the compound `O=C(Nc1ccc(F)cc1)N1CCCCN2[C@H](CO)[C@H](c3ccc(-c4ccncc4)cc3)[C@@H]2C1`, the inhibition was 67.2%.

In the case of `O=C(C[C@H]1C[C@@H]2c3cc(NC(=O)c4ccc5c(c4)OCO5)ccc3O[C@@H]2[C@@H](CO)O1)NCc1cccnc1`, the inhibition is -76.9%.

Take `C/C=C/c1ccc2c(c1)O[C@@H](CN(C)C(=O)c1ccccn1)[C@H](C)CN([C@@H](C)CO)S2(=O)=O`: the inhibition was 11.4%.

On to `C[C@@H]1CCCCO[C@@H](CN(C)Cc2ccc(C(F)(F)F)cc2)[C@H](C)CN([C@H](C)CO)C(=O)c2cc(NS(=O)(=O)c3ccc(F)cc3)ccc2O1`, for which the inhibition was 56.1%.

As to `COc1cccc(S(=O)(=O)N2CCCCN3[C@H](CO)[C@H](c4ccc(C#CC5CC5)cc4)[C@H]3C2)c1`, the inhibition was 118% (active).

Take `C[C@@H]1CN([C@H](C)CO)C(=O)c2cc(C#Cc3ccccn3)cnc2O[C@H]1CN(C)Cc1ccccc1`: the inhibition was 120% (active).

Regarding `C[C@H](CO)N1C[C@H](C)[C@H](CN(C)CC2CC2)OCCCC[C@H](C)Oc2ccc(NS(=O)(=O)c3cccs3)cc2C1=O`, the inhibition is 38%.

`CCC(=O)Nc1ccc2c(c1)C(=O)N(C)[C@@H]1CC[C@@H](CC(=O)Nc3cccc(OC)c3)O[C@@H]1CO2`: the inhibition is -12.2%.

Regarding `CO[C@@H]1CC[C@@H]2CCOc3ccc(C#N)cc3C(=O)N(C)C[C@H](c3ccccc3)CC(=O)N(C)C[C@H]1O2`, the inhibition was 5.08%.

Take `CC(C)NC(=O)Nc1ccc2c(c1)CC(=O)N([C@@H](C)CO)C[C@@H](C)[C@H](CN(C)CC1CC1)O2`: the inhibition was 14.2%.

As for `C[C@H](CO)N1C[C@H](C)[C@@H](CN(C)S(=O)(=O)c2ccccc2F)Oc2ncc(C#Cc3ccccc3F)cc2C1=O`, the inhibition was 112% (active).

In the case of `C[C@H](O)C#Cc1ccc([C@@H]2[C@@H](CO)N3CCCCN(C(=O)c4ccncc4)C[C@@H]23)cc1`, the inhibition is 15.2%.

On to `C[C@H]1CN([C@@H](C)CO)S(=O)(=O)c2ccc(C#Cc3cccc(F)c3)cc2O[C@@H]1CN(C)S(=O)(=O)c1cn(C)cn1`, for which the inhibition was 102% (active).

For `COc1ccc(CN(C)C[C@@H]2Oc3ccc(NS(=O)(=O)c4ccc(OC)cc4)cc3C(=O)N([C@H](C)CO)C[C@H]2C)cc1`, the inhibition was 0.955%.

With `Cc1ccc(S(=O)(=O)Nc2ccc3c(c2)C(=O)N([C@@H](C)CO)C[C@@H](C)[C@H](CN(C)Cc2ccncc2)O3)cc1`, the inhibition is 5.91%.

Consider `CC(C)NC(=O)N1[C@H](C#N)[C@H](c2ccc(C#CC3CCCCC3)cc2)[C@H]1CO`, for which the inhibition is 107% (active).

Regarding `O=C(Nc1ccccc1)N[C@H]1CC[C@H](CCNC(=O)c2ccccc2F)O[C@H]1CO`, the inhibition is 22.8%.
